Laboratory results: PubChem BioAssay (NCI)
Compounds without any hit were thinned out: in the full panel of roughly 83,000, 20% have a hit.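 Cells were grown in 96-well plates and exposed to the test compound at a single concentration for 48 hours; results are reported as percent growth, with values below 10 considered active.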 Active and inactive are the calls of the source.

Legend:
Assay in all cases: NCI-60 one-dose screen, 48 h (100 = growth as untreated, 0 = no growth, -100 = all killed)
Settings in all cases: 10 µM unless noted
SR leukemia = tested on: SR leukemia
RPMI-8226 leukemia = tested on: RPMI-8226 leukemia
OVCAR-8 ovarian = tested on: OVCAR-8 ovarian
OVCAR-5 ovarian = tested on: OVCAR-5 ovarian
OVCAR-4 ovarian = tested on: OVCAR-4 ovarian
IGROV1 ovarian = tested on: IGROV1 ovarian
OVCAR-3 ovarian = tested on: OVCAR-3 ovarian
HS 578T breast = tested on: HS 578T breast
NCI/ADR-RES ovarian = tested on: NCI/ADR-RES ovarian
SK-OV-3 ovarian = tested on: SK-OV-3 ovarian

Measured: growth

CC(=O)Nc1nc(C)c(C(=O)N/N=C/N2CCCCC2)s1
active: IGROV1 ovarian 9.23%
inactive: SR leukemia 104% | RPMI-8226 leukemia 124% | OVCAR-8 ovarian 103% | OVCAR-5 ovarian 103% | OVCAR-4 ovarian 121% | OVCAR-3 ovarian 128% | HS 578T breast 107% | NCI/ADR-RES ovarian 104%

Cc1ccc(S(=O)(=O)NC(CCC(=O)Nc2ccccc2)C(=O)Nc2ccccc2)cc1 (stereo not given)
active: SR leukemia 4.65% | RPMI-8226 leukemia -17.1% | OVCAR-8 ovarian -10.9% | OVCAR-5 ovarian -8.85% | OVCAR-4 ovarian -4.83% | IGROV1 ovarian -25.1% | OVCAR-3 ovarian -42% | HS 578T breast 2.98% | NCI/ADR-RES ovarian -24.7%

CC1(C)NCCC[C@]2(C)[C@H]3CC=C4[C@@H]5C[C@](C)(COC(=O)c6ccccc6C(=O)O)CC[C@]5(C)CC[C@@]4(C)[C@]3(C)CC[C@@H]12
inactive: SR leukemia 25.2% | RPMI-8226 leukemia 19.2% | OVCAR-8 ovarian 83.7% | OVCAR-5 ovarian 88.8% | OVCAR-4 ovarian 51.3% | IGROV1 ovarian 59.2% | HS 578T breast 63% | NCI/ADR-RES ovarian 78.2%

C=C(C)[C@@H]1CC[C@]2(COC(=O)c3ccccc3C(=O)O)CC[C@]3(C)[C@H](CC[C@@H]4[C@@]5(C)CCCNC(C)(C)[C@@H]5CC[C@]43C)[C@@H]12
inactive: RPMI-8226 leukemia 23.3% | OVCAR-8 ovarian 70.5% | OVCAR-5 ovarian 90% | OVCAR-4 ovarian 57.3% | IGROV1 ovarian 54.5% | OVCAR-3 ovarian 68% | HS 578T breast 78.5% | NCI/ADR-RES ovarian 89.7%
active: SR leukemia 6.59%

Ic1ccc(SSc2ccc(I)cc2)cc1
inactive: SR leukemia 60.6% | RPMI-8226 leukemia 95.6% | OVCAR-8 ovarian 92.6% | OVCAR-5 ovarian 114% | OVCAR-4 ovarian 99.7% | IGROV1 ovarian 82.4% | OVCAR-3 ovarian 102% | HS 578T breast 96.9% | NCI/ADR-RES ovarian 101%

CC(C)CCCCCOC(=O)c1ccccc1SSc1ccccc1C(=O)OCCCCCC(C)C
inactive: SR leukemia 86.9% | RPMI-8226 leukemia 88.8% | OVCAR-8 ovarian 104% | OVCAR-5 ovarian 106% | OVCAR-4 ovarian 109% | IGROV1 ovarian 116% | OVCAR-3 ovarian 111% | HS 578T breast 104% | NCI/ADR-RES ovarian 107%

CCS(=O)(=O)OCCO[C@H]1Cc2cc3ccc(=O)oc3cc2OC1(C)C
inactive: SR leukemia 111% | RPMI-8226 leukemia 113% | OVCAR-8 ovarian 101% | OVCAR-5 ovarian 107% | OVCAR-4 ovarian 106% | IGROV1 ovarian 109% | OVCAR-3 ovarian 108% | HS 578T breast 98% | NCI/ADR-RES ovarian 107%

O=C1C(Br)=CC2C1C1C3CCC3C2(Br)C12OCCO2 (stereo not given)
inactive: OVCAR-8 ovarian 28.5% | OVCAR-5 ovarian 33.5% | OVCAR-4 ovarian 59.2% | IGROV1 ovarian 36.7% | OVCAR-3 ovarian 12.5% | NCI/ADR-RES ovarian 51.3%
active: SR leukemia 4.59% | RPMI-8226 leukemia 7.82%

CCCNC(=O)Oc1ccc(/C(=C(/C)Cc2ccc(OC)cc2)c2ccc(OCCN3CCCCC3)cc2)cc1
inactive: RPMI-8226 leukemia 77.5% | OVCAR-8 ovarian 91.1% | OVCAR-5 ovarian 94.9% | OVCAR-4 ovarian 87.3% | IGROV1 ovarian 98.4% | HS 578T breast 71.7% | NCI/ADR-RES ovarian 84.4%
active: SR leukemia 3.39%

Cc1ccc(C(=O)NN)cc1
inactive: SR leukemia 80.3% | OVCAR-5 ovarian 116% | OVCAR-4 ovarian 98.2% | SK-OV-3 ovarian 110% | IGROV1 ovarian 124% | NCI/ADR-RES ovarian 103%

CCN(CC)c1ccc2nc3ccc(N=Nc4ccc(O)cc4)cc3[n+](-c3ccccc3)c2c1
inactive: SR leukemia 49% | RPMI-8226 leukemia 30.6% | OVCAR-8 ovarian 56.8% | OVCAR-5 ovarian 113% | SK-OV-3 ovarian 89.7% | NCI/ADR-RES ovarian 101%
active: IGROV1 ovarian 8.59% | OVCAR-3 ovarian -15.4%

CCCCCCCCc1ccc(CCC(N)(CO)CO)cc1
inactive: OVCAR-5 ovarian 56.8% | SK-OV-3 ovarian 83.6%
active: SR leukemia -32.8% | RPMI-8226 leukemia -23.2% | OVCAR-8 ovarian -68.6% | IGROV1 ovarian -37.9% | OVCAR-3 ovarian -47.9% | NCI/ADR-RES ovarian 9.65%

N#Cc1ccc(NC2c3ccccc3CC2O)cc1 (stereo not given)
inactive: SR leukemia 99.3% | RPMI-8226 leukemia 96.3% | OVCAR-8 ovarian 122% | OVCAR-5 ovarian 113% | SK-OV-3 ovarian 106% | IGROV1 ovarian 116% | NCI/ADR-RES ovarian 115%

CC(=O)Oc1cc2ccccc2cc1C(C)C
inactive: RPMI-8226 leukemia 109% | OVCAR-8 ovarian 104% | OVCAR-5 ovarian 98.9% | OVCAR-4 ovarian 108% | SK-OV-3 ovarian 104% | IGROV1 ovarian 123% | OVCAR-3 ovarian 115% | HS 578T breast 99.8% | NCI/ADR-RES ovarian 116%

C[C@]12CC[C@H]3[C@@H](CC[C@H]4C[C@@H](O)CC[C@@]43C)[C@@H]1CC(=O)C2
inactive: SR leukemia 89.8% | OVCAR-8 ovarian 95.3% | OVCAR-5 ovarian 94.8% | OVCAR-4 ovarian 104% | SK-OV-3 ovarian 118% | IGROV1 ovarian 103% | OVCAR-3 ovarian 112% | NCI/ADR-RES ovarian 106%

O=C(Nc1ccc(-n2cc(-c3ccncc3)c(-c3ccc(Cl)c(O)c3)n2)cc1)Nc1ccc(Cl)c(C(F)(F)F)c1
inactive: OVCAR-5 ovarian 30.1% | OVCAR-4 ovarian 16.1%
active: SR leukemia -10.6% | OVCAR-8 ovarian 1.06% | SK-OV-3 ovarian 3.02% | IGROV1 ovarian -0.0868% | OVCAR-3 ovarian 2.48% | HS 578T breast -38.6% | NCI/ADR-RES ovarian 6.63%

COc1cc(-c2nn(-c3ccc(NC(=O)c4cc(Cl)cc(Cl)c4)cc3)cc2-c2ccncc2)ccc1Cl
inactive: SR leukemia 14.6% | OVCAR-8 ovarian 96.9% | OVCAR-5 ovarian 95.7% | OVCAR-4 ovarian 100% | SK-OV-3 ovarian 111% | IGROV1 ovarian 116% | OVCAR-3 ovarian 81% | NCI/ADR-RES ovarian 84.2%

CC1C(=O)CCCC1=O
inactive: SR leukemia 97.6% | RPMI-8226 leukemia 101% | OVCAR-8 ovarian 107% | OVCAR-5 ovarian 104% | SK-OV-3 ovarian 108% | IGROV1 ovarian 102% | OVCAR-3 ovarian 118% | NCI/ADR-RES ovarian 113%

Nc1nc(-c2cccc(Br)c2)cc(-c2cc3ccccc3oc2=O)n1
inactive: SR leukemia 89.6% | RPMI-8226 leukemia 98.7% | OVCAR-8 ovarian 97.2% | OVCAR-5 ovarian 106% | SK-OV-3 ovarian 97.8% | IGROV1 ovarian 67.2% | OVCAR-3 ovarian 99.6% | HS 578T breast 87.3% | NCI/ADR-RES ovarian 105%

N#CCCCCCCCCCCC#N
inactive: SR leukemia 118% | RPMI-8226 leukemia 94.9% | OVCAR-8 ovarian 100% | OVCAR-5 ovarian 99.6% | SK-OV-3 ovarian 109% | IGROV1 ovarian 124% | OVCAR-3 ovarian 125% | NCI/ADR-RES ovarian 98.3%

CC(C)(C)C(=O)OCOP(=O)(OCOC(=O)C(C)(C)C)C1CC(O)N(O)C1=O (stereo not given)
inactive: OVCAR-8 ovarian 13.7% | OVCAR-5 ovarian 73.8% | OVCAR-4 ovarian 74.4% | SK-OV-3 ovarian 52.5% | OVCAR-3 ovarian 53.6% | NCI/ADR-RES ovarian 44.6%
active: RPMI-8226 leukemia 9.24% | IGROV1 ovarian 3.72% | HS 578T breast -4.97%

NCCCOc1cc2ccccc2cc1C(=O)Nc1ccc(Cl)cc1OC(=O)c1cc2ccccc2cc1OCCCN
active: SR leukemia -47.5% | RPMI-8226 leukemia -46.6% | OVCAR-8 ovarian -77% | OVCAR-5 ovarian -92.7% | OVCAR-4 ovarian -74.4% | OVCAR-3 ovarian -99.1% | HS 578T breast -46.8% | NCI/ADR-RES ovarian -61.5%

O=C1c2cc([N+](=O)[O-])ccc2-c2cc(Cl)c(NC(=O)C(F)(F)F)cc21
inactive: SR leukemia 98.6% | RPMI-8226 leukemia 102% | OVCAR-8 ovarian 121% | OVCAR-5 ovarian 104% | SK-OV-3 ovarian 111% | IGROV1 ovarian 110% | OVCAR-3 ovarian 133% | NCI/ADR-RES ovarian 105%

O=C(N/N=C/c1cc(Cl)ccc1O)C(=O)N/N=C/c1cc(Cl)ccc1O
inactive: SR leukemia 51.3% | RPMI-8226 leukemia 71.9% | OVCAR-8 ovarian 60.8% | OVCAR-5 ovarian 72.5% | SK-OV-3 ovarian 64.1% | IGROV1 ovarian 50.3% | OVCAR-3 ovarian 15.5% | NCI/ADR-RES ovarian 44.2%

CC(=O)/C(=C\c1c(-c2ccccc2)[nH]c2ccccc12)S(=O)(=O)c1ccccc1
active: SR leukemia -35.9% | OVCAR-5 ovarian 1.33% | IGROV1 ovarian -5.76% | OVCAR-3 ovarian -36.6% | HS 578T breast 8.54% | NCI/ADR-RES ovarian -5.66%
inactive: OVCAR-8 ovarian 12.4% | OVCAR-4 ovarian 17.7%

OC(c1ccccc1)(c1ccccc1)C(F)(F)F
inactive: SR leukemia 85.3% | OVCAR-8 ovarian 112% | OVCAR-5 ovarian 93.9% | OVCAR-4 ovarian 122% | SK-OV-3 ovarian 103% | IGROV1 ovarian 115% | NCI/ADR-RES ovarian 106%

O=c1[nH]c2cc(O)ccc2n2cc3c(F)cccc3c12
active: SR leukemia 9.4% | SK-OV-3 ovarian -4.03% | HS 578T breast -26.1%
inactive: RPMI-8226 leukemia 46.2% | OVCAR-8 ovarian 24.6% | OVCAR-5 ovarian 43.8% | IGROV1 ovarian 16.9% | OVCAR-3 ovarian 30.3% | NCI/ADR-RES ovarian 17.2%

Cc1ccc2c(c1)C(=O)CCS2
inactive: SR leukemia 118% | RPMI-8226 leukemia 100% | OVCAR-8 ovarian 100% | OVCAR-5 ovarian 97.5% | SK-OV-3 ovarian 95% | IGROV1 ovarian 104% | OVCAR-3 ovarian 115% | NCI/ADR-RES ovarian 111%

O=C(/C(Br)=C/c1ccccc1)c1ccccc1
inactive: OVCAR-5 ovarian 58.3% | OVCAR-4 ovarian 25.7% | SK-OV-3 ovarian 105% | IGROV1 ovarian 27.5%
active: SR leukemia -24.9% | OVCAR-8 ovarian -26.5% | OVCAR-3 ovarian -31.5% | NCI/ADR-RES ovarian -11%

O=C(CN1C(=O)NC(c2ccccc2)(c2ccccc2)C1=O)c1ccc(N2CCCC2)cc1
inactive: RPMI-8226 leukemia 70.1% | OVCAR-8 ovarian 83.4% | OVCAR-5 ovarian 101% | OVCAR-4 ovarian 72.8% | SK-OV-3 ovarian 96.7% | IGROV1 ovarian 85.5% | OVCAR-3 ovarian 103% | HS 578T breast 87.7% | NCI/ADR-RES ovarian 67.2%

Oc1ccc(CN(Cc2ccc(C(F)(F)F)cc2)Cc2ccc(O)c3ncccc23)c2cccnc12
inactive: RPMI-8226 leukemia 11.7% | OVCAR-8 ovarian 11% | OVCAR-5 ovarian 44.5% | SK-OV-3 ovarian 17.8% | IGROV1 ovarian 20% | OVCAR-3 ovarian 37.5%
active: SR leukemia 3.48% | NCI/ADR-RES ovarian 6.89%

c1ccc(Nc2ccccn2)cc1
inactive: SR leukemia 80.2% | RPMI-8226 leukemia 89.1% | OVCAR-8 ovarian 107% | OVCAR-5 ovarian 106% | SK-OV-3 ovarian 105% | IGROV1 ovarian 101% | OVCAR-3 ovarian 116% | HS 578T breast 106% | NCI/ADR-RES ovarian 109%
